Inconclusive results are not listed. A call without a number means that no potency is given here. Calls of active or inactive are those of the source. Calls come from the whole dose curve; as a rule, active = well fitted cell-killing curve with a large enough effect in the repeat runs; inconclusive = weak or mixed curves, or effect the other way; inactive = no such curve, though single readings can be large or run the other way.
Potency is the fitted concentration of half-maximal effect.

The nature of this experiment: qHTS assay for identifying genotoxic compounds that show differential cytotoxicity against isogenic chicken DT40 cell lines with known DNA damage response pathways - Rev3 mutant cell line (AID 743014). Note: nearly all actives have a fitted effect of over 55% in size. The following applies: chicken DT40 Rev3-/- viability, CellTiter-Glo, 40 h; series mostly up to 68.4 µM. An excerpt:
National Center for Advancing Translational Sciences [NCATS]
NIH Chemical Genomics Center [NCGC]
U.S. Environmental Protection Agency [EPA]
National Institutes of Environmental Health Sciences [NIEHS]
National Toxicology Program [NTP]
U.S. Food and Drug Administration [FDA]
DNA repair pathways play a critical role in cellular homeostasis by repairing DNA damage induced by endogenous processes and xenobiotics. Isogenic chicken DT40 cell lines deficient in different DNA repair pathways can be used to identify genotoxic compounds and aid in characterizing the nature of the DNA damage induced. Two DNA repair-deficient cell lines with disrupted genes, Rad54/Ku70 or Rev3, were used to screen the Tox21 10K compound library. Possible genotoxicity was based on the presence of a significant increase in cytotoxicity in one or more of the DNA repair-deficient cell lines compared to that observed in the parental DNA repair-proficient cell line. CellTiter Glo viability assay (Promega, Madison, WI) was used to measure cell viability in these cells after compound treatment. This assay includes the data from the Rev3 mutant cell line.
Tox21 Assay Protocol Summary:
300 DT40 mutant cells in 5 uL/well were dispensed into white, solid-bottom 1536-well plates using a Multidrop Combi (ThermoFisher Scientific, Waltham, MA) dispenser. After the assay plates were incubated at 37 C/5% CO2 for approximately 0.5 hour, 23 nL of compounds dissolved in DMSO, positive controls or DMSO only was transferred into the assay plate by a pintool work station (Kalypsys, San Diego, CA). The assay plates were incubated at 37 C/5% CO2 for 40 hours. After 5 uL per well of CellTiter-Glo reagent was added into each well of the assay plates, the plates were incubated for 30 min at room temperature and the luminescence intensity of the plates was measured using a ViewLux (PerkinElmer, Shelton, CT) plate reader.
Turning to `CC(C)N(C)C`, the Potency result is “inactive”. The result for `O=C(O)c1cc(Cl)cc(Cl)c1O` reads “inactive”; that for `Cc1ccc(N(CCO)CCO)cc1`, “inactive”; that for `CNCc1ccc(NC(=O)c2c[nH]c3c2C(=O)CCC3)cc1`, 54.5 µM (active). As for `ClC1=C(Cl)C1(Cl)Cl`, the entry is “inactive”. With `COc1ccc(C)cc1`, the Potency result was “inactive”. As for `C=CC(=O)NC(C)C`, the entry is “inactive”; as for `CCCCCCC(CO)CCCC` (stereo not given), “inactive”. Turning to `Cc1ccc2nc(N)[nH]c(=O)c2c1Sc1ccncc1`, the Potency is 0.944 µM (active). As for `O=C1OC[C@H](Cc2cccc(O)c2)[C@H]1Cc1cccc(O)c1`, the entry is “inactive”; as for `CC(=O)OCC1=C(C(=O)O)N2C(=O)[C@@H](NC(=O)CSc3ccncc3)[C@H]2SC1`, “inactive”. For the compound `COc1ccc(C(=O)NCc2ccc(OCCN(C)C)cc2)cc1OC`, the Potency entry was “inactive”.

`CN=C(N)NC(=O)Nc1c(C)cccc1C`: the Potency result was “inactive”.

With `Cc1ccc2c(c1)CCCN2`, the Potency result is “inactive”. As for `O=C(C(=O)c1ccco1)c1ccco1`, the entry is “inactive”. The result for `Nc1nc(-c2ccc([N+](=O)[O-])cc2)cs1` reads “inactive”; that for `CCCCCCCCCCCCCOC(=O)CCSCCC(=O)OCCCCCCCCCCCCC`, “inactive”.

With `CC1C(C)(C)C2=C(C(=O)CCC2)C1(C)C` (stereo not given), the Potency entry was “inactive”. `[Cl][Nd]([Cl])[Cl]`: the Potency entry is “inactive”. Turning to `CCOC(=O)c1ccc(NC(=O)CN2CCCCC2)cc1`, the Potency is 10.6 µM (active). Regarding `CC(C)N=C=NC(C)C`, the Potency result was “inactive”. As for `O=S(=O)(O)CO`, the entry is “inactive”; as for `COc1cc(NCc2ccc3nc(N)nc(N)c3c2C)cc(OC)c1OC`, 0.15 µM (active); as for `O=C(O)/C=C/c1ccc(O)c(O)c1`, “inactive”. As for `CCOC(=O)c1c(N)sc2c1CCN(Cc1ccccc1)C2`, the figure is 29.8 µM (active); as for `CSSc1ccoc1C`, 34.2 µM (active); as for `Cc1cc(CCC(=O)OCCOCCOCCOC(=O)CCc2cc(C)c(O)c(C(C)(C)C)c2)cc(C(C)(C)C)c1O`, 26.6 µM (active).

For the compound `O=C(c1ccccc1)C1CCC1`, the Potency entry is “inactive”. As for `CCN(CC)CCOc1ccccc1C(=O)CCc1ccccc1`, the figure is 26.6 µM (active); as for `CCCCCc1ccco1`, 44.7 µM (active); as for `CC(CO)(CO)C(=O)O`, “inactive”. The result for `O=C(O)c1ccc(O)cc1O` reads “inactive”; that for `O=C1NC(=O)c2cccc3cccc1c23`, “inactive”. As for `O=NN(CCCl)C(=O)NCCCl`, the entry is “inactive”. As to `CN(C)CC/C=C1\c2ccccc2Sc2ccc(Cl)cc21`, the Potency was 16.8 µM (active). The result for `CCC1CCC(CCC(=O)O)C1` (stereo not given) reads “inactive”; that for `C=Cc1ccc(OC(C)=O)cc1`, “inactive”; that for `CC(=O)Oc1cccc(O)c1`, “inactive”. As for `COc1cc(NS(=O)(=O)c2ccc(N)cc2)nc(C)n1`, the entry is “inactive”.

As for `Cc1cc([N+](=O)[O-])ccc1N`, the Potency entry is “inactive”.

Values taken from PubChem BioAssay (Tox21).
